According to PubChem BioAssay AID1814 (Broad Institute, 2009):
The campaign covered roughly 300,000 compounds. About 22,000 (7.3%) were called active. Inconclusive results (about 2%) are left out. Only a selection was taken, and actives are over-represented in it overall. Values without a mark were called inactive. No stated cut-off is given here; in the data, active means activity score below about -60%; inconclusive means mostly about -28% to -61%; inactive means positive scores.

Experiment: Activators via SNCA 5'UTR binding, MLPCN (AID 1814)
Conditions: alpha-synuclein 5'UTR reporter, activators screen; active compounds read low; tested at 7.5 µM

Row | Compound | activity score
1 | COc1ccc(NC(=O)c2c(C)oc3c2CCCC3)cc1 | -64.6% (active)
2 | CNC(C)C#Cc1ccc2sc3cc(OC)c(OC)cc3c(=O)c2c1 (stereo not drawn) | -277% (active)
3 | Cc1cccc(OC(=O)c2sc3ncn(C)c(=O)c3c2C)c1 | -210% (active)
4 | CC1(C)C2CC=C(/C=N/NC(=O)c3ccc(Cl)cc3)C1C2 (stereo not drawn) | -63.4% (active)
5 | Clc1cccc(-c2nc3nc4ccccc4nc3n2Cc2ccco2)c1 | -77.2% (active)
6 | COc1ccccc1NC(=O)C1=C(C)Nc2nc3ccccc3n2C1c1cccs1 (stereo not drawn) | 106%
7 | COc1ccc(-n2nnnc2-c2nc3ccccc3s2)cc1 | -77.3% (active)
8 | COc1ccc(OC)c(C2C3=C(N=c4s/c(=C\c5cccc(O)c5)c(=O)n42)c2ccccc2CC3)c1 (stereo not drawn) | 58.4%
9 | COc1ccc(CCn2c(=N)c(C(=O)NCc3ccco3)cc3c(=O)n4cccc(C)c4nc32)cc1 | -87.1% (active)
10 | O=C(COc1ccc(Cl)cc1)Nc1ccccc1CO | -81.1% (active)
11 | N#C/C=C1\Sc2ccccc2C(=O)N1CC(=O)N1CCN(S(=O)(=O)c2ccccc2)CC1 | -152% (active)
12 | O=C(Nc1ccc2c(c1)OCO2)C1CC(c2c(F)cccc2Cl)=NO1 (stereo not drawn) | -147% (active)
13 | Fc1ccc(/C=N/Nc2nc(-c3cccnc3)nc3ccccc23)cc1 | -70.9% (active)
14 | CN(C)S(=O)(=O)N1CCC(Oc2cccc(C(=O)NCCCC3CCCC3)c2)CC1 | -70.6% (active)
15 | CN(c1ccc(O)cc1)c1nc(-c2cccnc2)cs1 | -137% (active)
16 | c1ccc(Nc2nc(-c3ccncc3)cs2)nc1 | -108% (active)
17 | O=C(/C=C/c1ccco1)Nc1ccc(Oc2ccccc2)cc1 | -217% (active)
18 | CC(=O)c1cc(C#N)c(SCC(=O)Nc2nccs2)nc1C | -110% (active)
19 | CC1(C)C=Cc2c(ccc3c2OC[C@@H](c2ccc(O)cc2O)C3)O1 | -154% (active)
20 | CCN(CC)S(=O)(=O)c1cc(C(=O)Nc2ccccn2)ccc1C | -79.9% (active)
21 | COc1ccc(/C=C2\SC(=S)N(CCCC(=O)NC3CCCC3)C2=O)cc1OC | 83.7%
22 | COc1ccc(NC(=O)Nc2cccc3cccnc23)cc1 | -211% (active)
23 | COc1ccc2[nH]c(=O)c(-c3noc(-c4ccc(F)cc4)n3)cc2c1 | -111% (active)
24 | COc1ccccc1N1CCN(C(=O)CSc2ncnc3c2cnn3-c2ccc(C)c(C)c2)CC1 | -144% (active)
25 | N#Cc1nc(Cc2ccccc2)oc1NCCc1ccccc1 | -147% (active)
26 | Cc1sc(NC(=O)c2ccc3ncsc3c2)c(C(N)=O)c1C | -130% (active)
27 | COc1ccccc1C1C2=C(COC2=O)Nc2cc3c(cc21)OCO3 (stereo not drawn) | 98.1%

Row | Compound | activity score
28 | COc1ccccc1Nc1ncnc2c1oc1ccccc12 | -147% (active)
29 | O=C(Nc1ccccc1Cl)Nc1cccc2cccnc12 | -162% (active)
30 | COC(=O)c1c(NC(=O)COc2ccc(Cl)cc2Cl)sc2c1CC(C)(C)NC2(C)C | 102%
31 | CC(=O)Nc1ccc(NC(=O)COc2ccccc2C(=O)Nc2cccc(Cl)c2Cl)cc1 | 41.1%
32 | Cc1cccc(NC(=S)Nc2ccc(Cl)c(Cl)c2)c1 | -115% (active)
33 | Cc1ccnc(NC(=O)c2ccc(Cl)c([N+](=O)[O-])c2)c1 | -78.7% (active)
34 | COc1ccc(-c2nc3cc([N+](=O)[O-])ccc3o2)cc1OC | -65.4% (active)
35 | Fc1ccc2nc(Nc3nc4c(s3)CCCC4)sc2c1 | -206% (active)
36 | Fc1ccc(-c2csc(-c3ccc(C4SCCS4)cc3)n2)cc1F | -125% (active)
37 | O=C(Nc1cccc(Br)c1)c1ccc2snnc2c1 | -93% (active)
38 | Cc1cccc(NC(=O)c2cccc(C(F)(F)F)c2)c1 | -71.9% (active)
39 | COc1ccc(COC(=O)c2n[nH]c3ccccc23)cc1F | -96.4% (active)
40 | CCOC(=O)c1ccc(NC(=O)c2cccnc2)cc1 | -77.6% (active)
41 | CCS(=O)(=O)n1nc(-c2ccc(OC)cc2)nc1SC | -98.6% (active)
42 | O=C(Nc1ccc2c(c1)OCCO2)c1ccoc1 | -84.8% (active)
43 | Cn1c(=NC(=O)c2cnccn2)sc2ccccc21 | -97.9% (active)
44 | Cc1csc(NC(=O)CSc2nnc(-c3cccnc3)o2)n1 | -101% (active)
45 | O=C(Nc1ncc([N+](=O)[O-])s1)C1COc2ccccc2O1 (stereo not drawn) | -93.3% (active)
46 | Cc1cccc(NC(=O)NC(=S)NC(=O)c2ccccc2)c1 | -62.7% (active)
47 | Cc1ccc2nc(-c3ccc(Br)cc3)cn2c1 | 63.2%
48 | Cc1nonc1NC(=O)c1oc2ccccc2c1C | -127% (active)
49 | CCCc1cc(C(=O)Nc2ccc(C(=O)OC)cc2)cs1 | -74% (active)
50 | Cn1c(SCc2c(F)cccc2Cl)nnc1-c1cnccn1 | -126% (active)
51 | CCOC(=O)c1c(C)[nH]c(C2=NNC(=NC(C)COC)SC2)c1C (stereo not drawn) | -98.9% (active)
52 | COc1ccc2c(Cl)c(C(=O)NCc3ccco3)sc2c1 | -164% (active)
53 | NC(=O)COc1ccc(C23CC4CC(CC(C4)C2)C3)cc1 | -101% (active)
